# Results published in PubChem BioAssay (EPA / NIEHS).
# Active and inactive are the calls of the source. How the source made its calls: active means hit-call score of the fitted dose curve at least 0.9, where 1 is the maximum; inactive means score below 0.9.
# Legend:
# [1] = ATG_GRE_CIS: Attagene CIS-FACTORIAL HepG2 Assay for human Glucocorticoid Response Elements (GRE) (AID 2282947); conditions: HepG2 GRE cis-reporter, Attagene multiplex mRNA; actives raise or lower the signal
# Procedure, shortened: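 Following 24 h chemical exposure of transiently transfected HepG2 cells, total RNA was reverse-transcribed and reporter cDNA amplified, fluorescently labelled and sized by capillary electrophoresis. Signal gain or loss was fitted relative to DMSO vehicle.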
# [2] = ATG_ISRE_CIS: Attagene CIS-FACTORIAL HepG2 Assay for human Interferon Regulatory Factor 1 (IRF1) binding to an Interferon-Stimulated Response Element (ISRE) (AID 2282948); conditions: HepG2 ISRE cis-reporter (Attagene), mRNA transcription readout; actives raise or lower the signal
# Procedure, shortened: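 Quantitation relies on labelled RT-PCR fragments separated by capillary electrophoresis. Human HepG2 cells bearing cis-promoter reporter constructs were treated 24 h; DMSO served as baseline for bidirectional fitting.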
# [3] = ATG_M_32_CIS: Attagene CIS-FACTORIAL HepG2 Assay for M32 Transcription Factor (Internal Marker) (AID 2282949); conditions: HepG2 Attagene cis-factorial M32 reporter, mRNA; actives raise or lower the signal;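 further: background control marker of the multiplexed CIS panel rather than a real target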
# Procedure, shortened: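 HepG2 cells transiently transfected with multiplexed cis-regulated reporter units, dosed 24 h. Reporter mRNA quantified by RT-PCR, 6-FAM labelling, HpaI digestion and capillary electrophoresis; bidirectional fit vs DMSO.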
# [4] = ATG_M_06_CIS: Attagene CIS-FACTORIAL HepG2 Assay for M06 Transcription Factor (Internal Marker) (AID 2282950); conditions: HepG2 Attagene CIS-FACTORIAL M06 internal marker reporter; actives raise or lower the signal
# Procedure, shortened: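 Steps: transfect HepG2 with multiplexed cis-element reporter constructs; dose chemical 24 h; extract RNA with DNase treatment; reverse-transcribe, PCR-amplify, 6-FAM label, HpaI digest; separate fragments by capillary electrophoresis. Activity fitted both directions versus DMSO.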
# [5] = target: Hepatocyte nuclear factor 6 (Homo sapiens) (UniProt Q9UBC0); assay: ATG_HNF6_CIS: Attagene CIS-FACTORIAL HepG2 Assay for human Hepatocyte Nuclear Factor 6 (HNF6) (AID 2282952); conditions: HepG2 Attagene cis-factorial HNF6 reporter transcription; actives raise or lower the signal
# Procedure, shortened: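 HepG2, transient MRTU transfection (cis promoters); 24 h chemical exposure; total RNA → oligo(dT) RT → PCR → 6-FAM labelling → HpaI cut → CE; bidirectional fit vs DMSO.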
# [6] = target: Heat shock factor protein 1 (Homo sapiens) (UniProt Q00613); assay: ATG_HSE_CIS: Attagene CIS-FACTORIAL HepG2 Assay for human Heat Shock Transcription Factor 1 (HSE) (AID 2282953); conditions: HepG2 HSE cis-reporter, Attagene RNA transcription; actives raise or lower the signal
# Procedure, shortened: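 Cells were transfected with cis-element-driven reporter constructs, dosed for 24 h, then total RNA was reverse-transcribed and reporter cDNA amplified, FAM-labelled and digested with HpaI. Fragments were resolved by capillary electrophoresis; gain or loss was fitted against DMSO.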
# [7] = ATG_MRE_CIS: Attagene CIS-FACTORIAL HepG2 Assay for human Metal Responsive Element (MRE) (AID 2282954); conditions: HepG2 MRE cis-reporter transcription, Attagene multiplex; actives raise or lower the signal
# Procedure, shortened: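 Step one: transfect HepG2 with cis-regulated reporter units. Step two: dose 24 h. Step three: isolate RNA, RT-PCR, 6-FAM label, HpaI digest, capillary electrophoresis. Fit bidirectionally to DMSO.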
# [8] = ATG_PBREM_CIS: Attagene CIS-FACTORIAL HepG2 Assay for human Phenobarbital-responsive Enhancer Module (PBREM) (AID 2282955); conditions: HepG2 PBREM cis-reporter, Attagene multiplexed transcription; actives raise or lower the signal
# Procedure, shortened: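 Endogenous transcription factor activity was read from reporter transcripts in transiently transfected human HepG2 liver cells after 24 h dosing. RT-PCR products were fluorescently labelled, HpaI-cut and sized by capillary electrophoresis; activity fitted bidirectionally against DMSO baseline.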
# [9] = target: Hypoxia-inducible factor 1-alpha (Homo sapiens) (UniProt Q16665); assay: ATG_HIF1a_CIS: Attagene CIS-FACTORIAL HepG2 Assay for human Hypoxia Inducible Factor 1 (HIF1A) (AID 2282951); conditions: HepG2 Attagene cis-factorial HIF1a reporter transcription; actives raise or lower the signal
# Procedure, shortened: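 Activity is fitted in both directions relative to DMSO. Reporter transcripts are read by RT-PCR, fluorescent primer extension and capillary electrophoresis after 24 h chemical treatment. The cells are HepG2 carrying transiently transfected cis-element-driven reporter units responding to endogenous factors.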
# Chain of Hepatocyte nuclear factor 6 (Homo sapiens) (Q9UBC0 whole entry, looked up): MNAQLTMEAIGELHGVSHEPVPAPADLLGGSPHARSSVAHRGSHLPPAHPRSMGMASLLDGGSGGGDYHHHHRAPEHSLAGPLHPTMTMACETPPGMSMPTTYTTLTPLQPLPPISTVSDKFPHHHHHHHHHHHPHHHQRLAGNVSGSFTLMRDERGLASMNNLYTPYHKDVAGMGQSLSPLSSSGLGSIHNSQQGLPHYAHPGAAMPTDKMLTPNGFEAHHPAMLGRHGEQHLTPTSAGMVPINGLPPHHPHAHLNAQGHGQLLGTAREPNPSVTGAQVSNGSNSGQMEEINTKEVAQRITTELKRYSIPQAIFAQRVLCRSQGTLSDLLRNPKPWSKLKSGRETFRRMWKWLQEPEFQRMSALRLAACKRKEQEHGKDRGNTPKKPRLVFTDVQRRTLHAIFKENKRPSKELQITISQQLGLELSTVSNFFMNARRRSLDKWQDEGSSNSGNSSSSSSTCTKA
# Chain of Heat shock factor protein 1 (Homo sapiens) (Q00613 whole entry, looked up, the tested form may be a part): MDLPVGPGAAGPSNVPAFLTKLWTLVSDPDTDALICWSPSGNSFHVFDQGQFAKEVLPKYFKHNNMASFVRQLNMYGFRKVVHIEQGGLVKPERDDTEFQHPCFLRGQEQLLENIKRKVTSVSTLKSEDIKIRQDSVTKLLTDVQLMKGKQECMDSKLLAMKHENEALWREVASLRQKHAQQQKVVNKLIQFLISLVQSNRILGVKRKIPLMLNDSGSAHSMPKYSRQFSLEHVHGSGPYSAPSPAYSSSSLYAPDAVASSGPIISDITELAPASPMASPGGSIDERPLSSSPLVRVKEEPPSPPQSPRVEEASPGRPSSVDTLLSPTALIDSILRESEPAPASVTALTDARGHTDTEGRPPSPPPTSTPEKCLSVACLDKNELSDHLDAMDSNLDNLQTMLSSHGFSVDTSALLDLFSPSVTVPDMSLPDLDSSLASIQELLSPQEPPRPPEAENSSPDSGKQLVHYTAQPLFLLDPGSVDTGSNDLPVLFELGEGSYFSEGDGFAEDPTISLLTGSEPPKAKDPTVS
# Chain of Hypoxia-inducible factor 1-alpha (Homo sapiens) (Q16665 whole entry, looked up): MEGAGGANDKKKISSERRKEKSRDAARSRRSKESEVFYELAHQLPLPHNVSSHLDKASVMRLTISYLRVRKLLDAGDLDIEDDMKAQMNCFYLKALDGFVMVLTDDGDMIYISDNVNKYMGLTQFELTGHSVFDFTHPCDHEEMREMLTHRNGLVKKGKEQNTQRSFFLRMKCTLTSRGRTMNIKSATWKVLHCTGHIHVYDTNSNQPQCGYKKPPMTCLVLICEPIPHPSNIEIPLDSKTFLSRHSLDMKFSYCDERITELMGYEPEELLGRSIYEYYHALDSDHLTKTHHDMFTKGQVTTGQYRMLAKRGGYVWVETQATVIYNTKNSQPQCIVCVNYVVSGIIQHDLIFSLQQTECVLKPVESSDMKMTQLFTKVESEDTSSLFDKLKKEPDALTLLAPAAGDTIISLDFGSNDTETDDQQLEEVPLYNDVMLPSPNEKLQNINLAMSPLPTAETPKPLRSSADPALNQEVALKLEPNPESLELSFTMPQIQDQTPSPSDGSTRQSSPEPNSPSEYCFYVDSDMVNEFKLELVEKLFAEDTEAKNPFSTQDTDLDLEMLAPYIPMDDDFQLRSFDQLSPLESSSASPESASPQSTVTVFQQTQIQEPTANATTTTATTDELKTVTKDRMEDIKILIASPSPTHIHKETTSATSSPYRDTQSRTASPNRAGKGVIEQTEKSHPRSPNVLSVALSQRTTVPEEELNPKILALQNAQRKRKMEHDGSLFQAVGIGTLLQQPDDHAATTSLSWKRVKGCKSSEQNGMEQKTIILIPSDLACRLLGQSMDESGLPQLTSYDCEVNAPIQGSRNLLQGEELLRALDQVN
SMILES,outcome [1],outcome [2],outcome [3],outcome [4],outcome [5],outcome [6],outcome [7],outcome [8],AC50 [7],outcome [9],AC50 [2],AC50 [6],AC50 [1],AC50 [9],AC50 [8]
Cn1c([N+](=O)[O-])cnc1COC(N)=O,inactive,inactive,inactive,inactive,inactive,inactive,inactive,inactive,–,–,–,–,–,–,–
O=C(O)CCCC[C@@H]1SC[C@@H]2NC(=O)N[C@@H]21,inactive,inactive,inactive,inactive,inactive,inactive,inactive,inactive,–,–,–,–,–,–,–
Nc1ccc(N=Nc2ccccc2)c(N)n1,inactive,inactive,inactive,inactive,inactive,inactive,–,inactive,69.9 µM (active),–,–,–,–,–,–
CC(C)(Oc1ccc(C2CC2(Cl)Cl)cc1)C(=O)O (stereo not given),inactive,inactive,inactive,inactive,inactive,inactive,inactive,inactive,–,–,–,–,–,–,–
Cc1ccccc1C,inactive,inactive,inactive,–,inactive,inactive,inactive,–,–,inactive,–,–,–,–,–
CCC(=O)Oc1ccc(/C(CC)=C(\CC)c2ccc(OC(=O)CC)cc2)cc1,inactive,–,inactive,inactive,inactive,–,–,–,30.6 µM (active),–,16.9 µM (active),29.1 µM (active),–,–,–
C=C1C2CCC(C2)C1(C)C (stereo not given),inactive,inactive,inactive,inactive,inactive,inactive,inactive,inactive,–,–,–,–,–,–,–
[Cl][Bi]([Cl])([c]1ccccc1)([c]1ccccc1)[c]1ccccc1,inactive,–,inactive,inactive,–,–,–,inactive,6.46 µM (active),inactive,2.74 µM (active),5.52 µM (active),–,–,–
CC1(C)S[C@@H]2[C@H](NC(=O)COc3ccccc3)C(=O)N2[C@H]1C(=O)O,inactive,inactive,inactive,inactive,inactive,inactive,inactive,inactive,–,–,–,–,–,–,–
C[Si](C)(CCCN)O[Si](C)(C)CCCN,inactive,inactive,inactive,inactive,–,inactive,inactive,inactive,–,inactive,–,–,–,–,–
O=C(Nc1ccccc1)c1ccccc1O,inactive,inactive,inactive,inactive,–,inactive,inactive,inactive,–,inactive,–,–,–,–,–
O=C(c1ccccc1)c1ccc(O)c(O)c1O,inactive,inactive,inactive,inactive,inactive,inactive,inactive,–,–,–,–,–,–,–,–
NCCCN1CCN(CCCN)CC1,inactive,inactive,inactive,inactive,–,inactive,inactive,inactive,–,inactive,–,–,–,–,–
C=C[Si](C)(C)O[Si](C)(C)C=C,inactive,inactive,inactive,inactive,inactive,inactive,inactive,–,–,–,–,–,–,–,–
CNC(=S)NN,inactive,inactive,inactive,inactive,–,inactive,inactive,–,–,inactive,–,–,–,–,–
C=CC(C)(CCC=C(C)C)OC(=O)C(C)C (stereo not given),inactive,inactive,inactive,inactive,inactive,inactive,inactive,–,–,–,–,–,–,–,–
O=C1CCCCCCCCCCC(=O)OCCO1,inactive,inactive,inactive,inactive,–,inactive,inactive,inactive,–,inactive,–,–,–,–,–
O=c1[nH]c(=O)c2[nH]c(=O)[nH]c2[nH]1,inactive,inactive,inactive,inactive,inactive,inactive,inactive,–,–,–,–,–,–,–,–
SCCc1cnccn1,inactive,–,inactive,inactive,inactive,inactive,inactive,inactive,–,–,43.3 µM (active),–,–,–,–
CO[Si](OC)(OC)c1ccccc1,inactive,inactive,inactive,inactive,–,inactive,inactive,inactive,–,inactive,–,–,–,–,–
CCO[Si](C)(OCC)OCC,inactive,inactive,inactive,inactive,–,inactive,inactive,inactive,–,inactive,–,–,–,–,–
CC1(C)O[C@@H]2C[C@H]3[C@@H]4C[C@H](F)C5=CC(=O)C=C[C@]5(C)[C@@]4(F)[C@@H](O)C[C@]3(C)[C@]2(C(=O)CO)O1,–,inactive,inactive,–,inactive,inactive,inactive,–,–,inactive,–,–,0.563 µM (active),–,–
CCOC(=O)N1CCC(=C2c3ccc(Cl)cc3CCc3cccnc32)CC1,inactive,–,inactive,inactive,–,inactive,–,–,10.7 µM (active),–,7.19 µM (active),–,–,7.91 µM (active),0.933 µM (active)
CCOCC(=O)O,inactive,inactive,inactive,–,inactive,inactive,inactive,inactive,–,inactive,–,–,–,–,–
N=c1ccn2c(n1)O[C@H]1[C@H](O)[C@@H](CO)O[C@H]12,inactive,inactive,inactive,inactive,inactive,inactive,inactive,–,–,–,–,–,–,–,–
C[C@]12C=CC(=O)C=C1CC[C@@H]1[C@@H]2[C@@H](O)C[C@@]2(C)[C@H]1CC[C@]2(O)C(=O)CO,–,inactive,inactive,inactive,inactive,inactive,inactive,inactive,–,–,–,–,0.394 µM (active),–,–
NC(=O)OCC(COC(N)=O)c1ccccc1,inactive,inactive,inactive,inactive,inactive,inactive,inactive,inactive,–,–,–,–,–,–,–
CC(C)c1ccc2cc(C(C)C)ccc2c1,inactive,inactive,inactive,–,inactive,inactive,inactive,–,–,inactive,–,–,–,–,–
CCCCC(CC)COCC1CO1 (stereo not given),inactive,inactive,inactive,inactive,–,inactive,inactive,inactive,–,inactive,–,–,–,–,–
C=CC(=O)OCCC(=O)O,inactive,inactive,inactive,inactive,–,inactive,inactive,inactive,–,inactive,–,–,–,–,–
